This note sets out measurements from PubChem BioAssay AID1851 (National Center for Advancing Translational Sciences (NCATS), 2009).

The campaign covered roughly 16,000 compounds. About 5,100 (32%) were called active. Not shown: some 25% with an inconclusive outcome. Some of the results follow. Unmarked numbers belong to inactive results. Calls come from the whole dose curve; as a rule, active = well fitted curve in the direction sought with a large enough effect; inconclusive = small, poorly fitted or top-dose-only effect, or effect the other way; inactive = no such curve, though single readings can be large or run the other way.
% is set by controls: 0 for no effect and ±100 for the full control effect.

For this experiment, the target named is Cytochrome P450 3A4 (Homo sapiens) (UniProt P08684). Nature of the experiment: Cytochrome panel assay with activity outcomes. As to conditions: recombinant CYP, pro-luciferin dealkylation, luminescence, p450-cyp3a4; series mostly up to 57.1 µM.
Chain of Cytochrome P450 3A4 (Homo sapiens) (P08684 whole entry, looked up): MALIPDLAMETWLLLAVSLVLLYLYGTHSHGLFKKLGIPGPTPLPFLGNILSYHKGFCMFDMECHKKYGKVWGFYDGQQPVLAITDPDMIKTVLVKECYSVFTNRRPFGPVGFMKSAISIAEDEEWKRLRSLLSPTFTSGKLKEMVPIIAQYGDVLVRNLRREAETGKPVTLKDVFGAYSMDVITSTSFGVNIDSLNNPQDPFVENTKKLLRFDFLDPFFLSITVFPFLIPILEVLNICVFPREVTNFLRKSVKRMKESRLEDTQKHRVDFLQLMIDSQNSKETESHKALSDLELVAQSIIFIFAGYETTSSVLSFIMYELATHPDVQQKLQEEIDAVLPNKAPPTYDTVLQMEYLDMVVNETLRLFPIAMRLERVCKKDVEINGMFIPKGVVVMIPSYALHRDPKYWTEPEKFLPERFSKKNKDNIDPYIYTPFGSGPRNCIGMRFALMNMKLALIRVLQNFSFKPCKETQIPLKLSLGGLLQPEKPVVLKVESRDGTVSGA
For the compound `Oc1ccc2ccccc2c1C=NCc1c(O)ccc2ccccc12`, the activity, negative = inhibition was -15.3% [at 11.4 µM].

Consider `COc1cc(/C=N/O)cc(Br)c1OCc1cccc(Cl)c1`, for which the AC50 was 14.1 µM (active).

Regarding `COc1ccc2[nH]cc(CCNc3ncnc4ccc(-c5c(C)noc5C)cc34)c2c1`, the AC50 was 3.16 µM (active).

For the compound `O=C(NNc1nc2ccccc2s1)C1CC1`, the AC50 entry was “inactive”.

As for `Cc1ccc(NC(=O)Nc2ncccc2C)cc1`, the activity, negative = inhibition was -13.7% [at 2.29 µM].

As for `c1ccc(Nc2ncnc3ccc(-c4ccoc4)cc23)cc1`, the AC50 was 15.8 µM (active).

For `C[C@@H](C(=O)Nc1ccc2ccccc2c1)[C@@H]1C[C@@]1(C)[C@@H](NC(=O)c1ccncc1Cl)c1ccccc1`, the AC50 was 10 µM (active).

Turning to `CCOC(=O)c1cc2sc(C)cc2n1CCCN1C(=O)c2ccccc2C1=O`, the AC50 is 3.16 µM (active).

Consider `Nc1nc(N)c2[nH]cnc2n1` (tested in a mixture with another compound), for which the activity, negative = inhibition is -3.42% [at 11.4 µM].

For `Cc1cccc(CNc2cc(-c3c(C)noc3C)ncn2)c1`, the half-maximal activity concentration (AC50) was 5.01 µM (active).

With `COc1cccc(C(C#N)N2N=C(C)CC2(C)C)c1O` (stereo not drawn), the AC50 result is “inactive”.

`COc1cccc(-c2nc(N(C)C)c3ccccc3n2)c1`: the AC50 was 5.01 µM (active).

On to `Fc1ccc(Nc2ccnc(-c3ccoc3)n2)cc1`, for which the AC50 was 7.94 µM (active).

Take `CN(Cc1ccco1)c1ccnc(-c2ccccc2C(F)(F)F)n1`: the AC50 result is “inactive”.

Consider `COc1ccc(C2C3=C(CC(C)(C)CC3=O)Oc3ncn(CC(C)C)c(=N)c32)cc1` (stereo not drawn), for which the AC50 was 12.6 µM (active).

Regarding `Cc1ccc(NC(=O)CC2CS(=O)(=O)CC2CC(=O)Nc2ccc(C)c(C)c2)cc1C` (stereo not drawn), the AC50 was 3.98 µM (active).

For the compound `COC(=O)[C@@H]1[C@@H]2C[C@H]3c4[nH]c5ccccc5c4CCN3C[C@@H]2CC[C@@H]1OS(=O)(=O)O`, the activity, negative = inhibition was 0.48% [at 11.4 µM].

`O=C(O)CCNc1ccccc1C(=O)O`: the activity, negative = inhibition is -9.69% [at 11.4 µM].

Take `COc1ccc(N2CCN(S(=O)(=O)c3ccc4c(c3)CCCC4)CC2)c([N+](=O)[O-])c1`: the AC50 is 4.47 µM (active).

Regarding `Nc1nc2c(ncn2COCCO)c(=O)[nH]1`, the AC50 result was “inactive”.

On to `Cc1ccc(-[n+]2cc(=O)o[nH]2)cc1`, for which the activity, negative = inhibition was -10.5% [at 11.4 µM].

As to `O=C(O)C(Cc1cccs1)C(=O)O`, the activity, negative = inhibition was -8.79% [at 11.4 µM].

For the compound `COC(=O)CNC(=O)/C=C/c1ccc(OC)cc1`, the AC50 result was “inactive”.

In the case of `CN(CC(=O)O)Cc1c(O)c(Cl)cc(Cl)c1Cl`, the activity, negative = inhibition was -14.8% [at 11.4 µM].

In the case of `Oc1c(CN2CCOCC2)cc(-c2ccccc2)cc1CN1CCOCC1`, the AC50 is 15.8 µM (active).

As for `O=C(CO)N/N=C/c1ccccc1F`, the AC50 result was “inactive”.

Take `O=c1c(-c2ccc(Cl)cc2)nc2cnc(N3CCNCC3)nc2n1Cc1cccs1`: the AC50 was 5.01 µM (active).

Take `Cc1ccc(C(=O)Nc2ccc(N3CCOCC3)nc2)cc1`: the AC50 entry was “inactive”.

As for `O=C(O)C(Sc1ccc(Cl)cc1)Sc1ccc(Cl)cc1`, the activity, negative = inhibition is 12.3% [at 11.4 µM].

Turning to `CCCn1c(-c2ccccc2)nc2c(=O)n(C)c(=O)[nH]c21`, the AC50 result is “inactive”.

For the compound `CCNc1ncc2nc(-c3ccc(F)cc3)c(=O)n(C)c2n1`, the AC50 result is “inactive”.

On to `Cc1c(Cl)c(S(N)(=O)=O)cc2c1=NC=NS=2(=O)O`, for which the activity, negative = inhibition is -13% [at 11.4 µM].

As for `CCN(CC)S(=O)(=O)c1ccc(OC)c(NC(=O)c2cc([N+](=O)[O-])ccc2Cl)c1`, the AC50 is 12.6 µM (active).

Turning to `CC(C)CN1CC2(CCN(C(=O)c3cccc(F)c3)CC2)C1`, the AC50 entry is “inactive”.

With `C[C@H]1COC(=O)[C@H]2CCCN2C(=O)[C@@H](C)COC(=O)[C@H](Cc2ccccc2)NC1=O`, the activity, negative = inhibition is -25.7% [at 11.4 µM].

As for `Cc1cc(N)ccc1NC(=O)c1ccccc1`, the AC50 entry is “inactive”.

Consider `CCNc1ncc2nc(C)c(=O)n(Cc3cccc(OC)c3)c2n1`, for which the AC50 was 7.94 µM (active).

Regarding `Cc1ccc(S(=O)(=O)Nc2ccccc2C(=O)c2ccc(C)c(C)c2)cc1`, the activity, negative = inhibition was -2.65% [at 11.4 µM].

With `O=C(NCCC1=CCCCC1)C1CCCN(c2nc3ccccc3o2)C1` (stereo not drawn), the AC50 is 12.6 µM (active).

Turning to `Cc1ccc(OCC(=O)NNC(=O)CCC(=O)Nc2ccc(C)cc2C)cc1`, the AC50 entry was “inactive”.

`CN(C)CCCO[C@H]1[C@H]([C@H](O)CO)O[C@H]2OC(C)(C)O[C@@H]21`: the AC50 result was “inactive”.

Turning to `CC(/C=C1\N=C(SCc2ccccc2Cl)SC1=O)=C\c1ccccc1`, the AC50 is 14.1 µM (active).

Regarding `Cc1ccccc1NC(=O)CSc1nnc(-c2ccccc2)n1-c1ccccc1`, the AC50 is 3.55 µM (active).

`CCCC[C@H]1C[C@@H]1[C@@H]1N(P(=O)(c2ccccc2)c2ccccc2)[C@](CO)(c2ccccc2)CC12CC2`: the half-maximal activity concentration (AC50) is 2 µM (active).

In the case of `Cc1cc(N2CCN(C)CC2)n2nc(-c3ccc(Cl)cc3)nc2n1`, the activity, negative = inhibition is -14.4% [at 11.4 µM].

With `O=C(Nc1ccc(Br)cc1)C1CCC(=O)N1Cc1ccccc1Cl` (stereo not drawn), the activity, negative = inhibition was -3.06% [at 11.4 µM].

For `COc1ccccc1OCCCOc1ccc([N+](=O)[O-])cc1Cl`, the AC50 is 14.1 µM (active).

With `Cn1c(CCN2CCCCC2)nc2cc([N+](=O)[O-])ccc21`, the AC50 result was “inactive”.

`CC1=C[N+](=O)c2ccccc2[N+]1=O`: the activity, negative = inhibition was -3.77% [at 11.4 µM].

For the compound `C[C@H](NCCc1ccc(O)cc1)[C@@H](O)c1ccc(O)cc1`, the AC50 entry was “inactive”.

As to `O=c1[nH]c(=O)c2nc3ccccc3nc2[nH]1`, the AC50 entry is “inactive”.

On to `COc1cccc(-c2cc(NCCc3c[nH]c4ccc(OC)cc34)ncn2)c1`, for which the AC50 is 7.94 µM (active).

As to `CCOCC(=O)Nc1cc(C(=O)Nc2ccccc2)ccc1Cl`, the activity, negative = inhibition is -4.26% [at 2.29 µM].

`C[C@@]1(CCOCc2ccccc2)NC(=O)NC1=O`: the activity, negative = inhibition is -5.69% [at 11.4 µM].

On to `CS/C(N)=N/N=C/c1ccc([N+](=O)[O-])cc1`, for which the AC50 entry was “inactive”.

Take `COc1ccc(COC(=O)N/N=C(\C)CC(=O)Nc2c(C)cc(C)cc2C)cc1`: the concentration at half-maximal activity (AC50) is 1.78 µM (active).

As to `COc1ccccc1CNc1ccnc(-c2ccccc2OC)n1`, the half-maximal activity concentration (AC50) is 15.8 µM (active).

With `Cc1ccccc1-c1nc(CS(=O)CC(=O)NCCCN(C)c2ccccc2)c(C)o1` (stereo not drawn), the AC50 is 3.98 µM (active).

In the case of `N#C[C@@H](N=Nc1ccccc1C(=O)O)C(N)=O`, the activity, negative = inhibition is -6.32% [at 11.4 µM].

As to `O=C(c1ccc2nc3ccc(Cl)cc3c(=O)n2c1)N1CCOCC1`, the AC50 entry is “inactive”.

For `O=C(Cn1nnc2ccccc21)N1CCCCC1`, the AC50 result is “inactive”.

In the case of `CCOc1ccccc1C1C(C(N)=O)=C(C)Nc2nc(-c3ccc(OC)cc3)nn21` (stereo not drawn), the AC50 was 12.6 µM (active).

As to `O=C1C2C3c4ccccc4C(c4ccccc43)C2C(=O)N1c1nc(-c2ccccc2)cs1` (stereo not drawn), the activity, negative = inhibition was 0.59% [at 2.29 µM].
